Several values for one entry are separate records, joined by “and”; a condition that tells them apart may be missing. Equal entries are not always repeated. About 2,600 (16%) of roughly 16,000 compounds were called active. Not shown: some 20% with an inconclusive outcome. Calls come from the whole dose curve; as a rule, active = well fitted curve in the direction sought with a large enough effect; inconclusive = small, poorly fitted or top-dose-only effect, or effect the other way; inactive = no such curve, though single readings can be large or run the other way. Only a sample is shown. More than one record can exist for a structure, and the calls need not agree. Peptide text beside a SMILES is read from it.
The compounds below were run against Cytochrome P450 2D6 (Homo sapiens) (UniProt P10635) (assay: Cytochrome panel assay with activity outcomes). Details: recombinant CYP, pro-luciferin dealkylation, luminescence, p450-cyp2d6; series mostly up to 57.1 µM.
Sequence of Cytochrome P450 2D6 (Homo sapiens) (P10635 whole entry, looked up): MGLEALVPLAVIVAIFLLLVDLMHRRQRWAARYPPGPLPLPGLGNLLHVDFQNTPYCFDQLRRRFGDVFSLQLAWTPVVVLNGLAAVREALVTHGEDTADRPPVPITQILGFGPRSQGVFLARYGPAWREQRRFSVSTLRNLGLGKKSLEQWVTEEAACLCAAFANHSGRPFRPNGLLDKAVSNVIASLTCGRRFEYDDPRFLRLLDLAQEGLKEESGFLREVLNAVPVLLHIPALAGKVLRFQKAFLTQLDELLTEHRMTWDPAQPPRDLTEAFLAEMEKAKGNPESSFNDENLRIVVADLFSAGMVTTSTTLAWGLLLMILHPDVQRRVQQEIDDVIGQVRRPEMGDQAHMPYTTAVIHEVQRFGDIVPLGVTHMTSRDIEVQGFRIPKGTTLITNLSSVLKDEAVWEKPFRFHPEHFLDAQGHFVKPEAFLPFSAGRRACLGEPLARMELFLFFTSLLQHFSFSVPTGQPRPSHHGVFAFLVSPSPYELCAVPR
% is set by controls: 0 for no effect and ±100 for the full control effect.

| Structure (SMILES) | activity, negative = inhibition | AC50 |
| --- | --- | --- |
| CC(C)n1cc(/C=C2/SC(=O)N(CC(=O)Nc3ccc4c(c3)OCO4)C2=O)c2ccccc21 | – | inactive |
| CC1(C)CC(=O)c2c(Cc3ccccc3)n[nH]c2C1 | – | inactive |
| CCCc1nn(-c2ccccc2)c2c1C(c1cccs1)C(C#N)=C(N)O2 (centres undefined) | – | inactive |
| N[C@@H](CC1=CS(=O)(=O)c2ccc(Cl)cc21)C(=O)O | -13.3% [at 11.4 µM] (inactive) | – |
| COCCn1c(=O)c(-c2cccc(C#N)c2)nc2cnc(OCc3ccccc3)nc21 | – | inactive |
| O=c1[nH]c(=S)[nH]c(-c2ccccc2)c1Cc1c(O)ccc2ccccc12 | -6.41% [at 11.4 µM] (inactive) | – |
| COc1cccc(-c2ccc3ncnc(N(C)C)c3c2)c1 | – | 10 µM (active) |
| CS(=O)(=O)N1CCC2(CC1)CN(C(=O)Nc1ccccc1)C2 | – | inactive |
| N#CCSc1nc2cc(C(=O)N3CCCC3)ccc2c(=O)n1Cc1ccccc1 | – | inactive |
| Cc1ccc(CONC(=O)/N=C/N(C)C)cc1 | – | inactive |
| COc1cccc(-c2cc(NCc3ccccc3)ncn2)c1 | – | 12.6 µM (active) |
| COc1ccc(CCNC(=O)Cn2cnc3c2c(=O)n(C)c(=O)n3C)cc1OC | – | inactive |
| CCC(Sc1nc(C)cc(=O)[nH]1)C(=O)Nc1nc2c(s1)CCCC2 (centres undefined) | – | inactive |
| CCC(=O)Nc1cccc(NC(=O)c2cccc([N+](=O)[O-])c2)c1 | – | inactive |
| CC(C)NC[C@@H](O)COc1cccc2ccccc12 | – | inactive |
| OC[C@H](S)CS | 19.8% [at 11.4 µM] (inactive) | – |
| Cn1c(=O)n(C)c2cc(/C=N/n3cnnc3)ccc21 | – | inactive |
| O=C(O)CSc1cc(C(F)(F)F)nc(-c2ccccn2)n1 | – | inactive |
| C/C(Cn1nc([N+](=O)[O-])cc1C)=N\NC(=O)c1ccc(O)cc1O | – | inactive |
| CN(C)c1ccc(C(c2ccc(N(C)C)cc2)c2ccc([N+](=O)[O-])cc2)cc1 | 14% [at 11.4 µM] (inactive) | – |
| N#Cc1cccc(-c2ccc3ncnc(NC4CCNCC4)c3c2)c1 | – | inactive |
| Brc1[nH]nc2ccccc12 | – | inactive |
| COC(Cn1c(C)c(C(C)=O)c(C(C)=O)c1C)OC | – | inactive |
| CCOc1cc(/C=N/n2cnnc2)c(Br)cc1O | – | inactive |
| COC(=O)c1c(NC(C)=O)sc(Cc2ccccc2)c1C | – | 25.1 µM (active) |

| Structure (SMILES) | activity, negative = inhibition | AC50 |
| --- | --- | --- |
| CN(C)C(=O)c1ccc(-c2cncnc2N2CCNCC2)cc1 | – | 7.94 µM (active) |
| Cc1ccc(C(=O)N/C(=C\c2ccc([N+](=O)[O-])cc2)C(=O)NCCc2ccccc2)cc1 | – | inactive |
| COc1ccc(OCc2nnc(SCC(=O)N3c4ccccc4Sc4ccc(Cl)cc43)o2)cc1 | – | inactive |
| CCOc1c(OC(C)=O)ccc(/C=C2\N=C(SCC)SC2=O)c1[N+](=O)[O-] | – | 11.2 µM (active) |
| CCCCN(c1ccccc1)c1ncnc2c1cnn2C | -12.5% [at 11.4 µM] (inactive) | – |
| CCCc1nnc(NC(=O)CCC(=O)N2CCN(c3ccccn3)CC2)s1 | – | inactive |
| CCS(=O)(=O)Nc1ccc(C2=NN(C(=O)c3ccco3)C(c3ccc(C)cc3)C2)cc1 (centres undefined) | – | inactive |
| Cc1ccc2c(c1)-c1c(cnn1CC(=O)O)CO2 | – | inactive |
| CCN=C(Nc1ccc(Cl)cc1)c1cccnc1 | – | inactive |
| Nc1nc(C(=O)O)c(N=Nc2ccccc2)c(=O)[nH]1 | -12.3% [at 11.4 µM] (inactive) | – |
| CC(=O)N1CCC2(CC1)CN(Cc1ccccc1)C2 | – | inactive |
| O=C1OCCC=C1[C@@H](O)CCc1ccccc1 | -2.43% [at 11.4 µM] (inactive) | – |
| CC(C)(C)N(NC(=O)Nc1ccc(Cl)c(Cl)c1)C(=O)c1ccccc1 | – | 28.2 µM (active) |
| CCOC(=O)c1c(C)c(C(=O)N2CCCCCC2)c(C)n1C | – | 11.2 µM (active) |
| N#Cc1cccc(NC(=O)N2CCCC3(CCN(C(=O)c4cnccn4)CC3)C2)c1 | – | inactive |
| O=C(O)[C@@H]1[C@@H]2C[C@H]([C@@H](Br)[C@H]2N2C(=O)CCC2=O)[C@@H]1C(=O)O | -2.86% [at 11.4 µM] (inactive) | – |
| O=C(NNC(=O)c1ccccc1-n1cccc1)c1ccc(Cl)c(Cl)c1 | – | inactive |
| C/C(=N\NC(=O)C1CC1c1ccccc1)c1cccs1 (centres undefined) | – | inactive |
| O=C(Nc1ccccc1)c1cc(-c2ccccc2Cl)no1 | – | inactive |
| CC(=O)N[C@@H](CC(=O)O)C(=O)N[C@@H](CCC(=O)O)C(=O)O (Ac-Asp-Glu-OH) | – | inactive |
| c1cnc(N2CCN(Cc3ccc4c(c3)OCO4)CC2)nc1 | – | 1 µM (active) and 200 nM (active) and inactive |
| COC(=O)C1CSC(C(=O)OC)N1C(=O)Nc1c(C)cccc1C (centres undefined) | – | inactive |
| COc1cc(S(C)=O)ccc1-c1nc2ncccc2[nH]1 (centres undefined) | – | inactive |
| Cc1ccc(C(=O)Cn2nnc3c(sc4nc5c(c(-c6ccccc6)c43)CCC5)c2=O)cc1 | – | inactive |

Reference: PubChem BioAssay AID1851 (National Center for Advancing Translational Sciences (NCATS), 2009)
